Laboratory results: PubChem BioAssay (NCI)
The panel holds about 83,000 compounds, 20% with a hit somewhere; the sample as a whole holds those more often.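 Values shown are percent growth following 48 h exposure of cells in 96-well plates to a single concentration of compound; below 10 was considered active.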 Values without a mark were called inactive. The source made the active and inactive calls.

The molecules below were run on HL-60(TB) leukemia (assay: NCI-60 one-dose screen, 48 h (100 = growth as untreated, 0 = no growth, -100 = all killed)). Settings: 10 µM unless noted.

SMILES | growth
COc1ccc(-c2nc(SC(C)C)nc(NCCc3c[nH]c4ccccc34)c2C#N)cc1 | 31.6%
O=C1c2ccccc2C(=O)c2c1c(C(=O)c1ccc(Cl)cc1)n1c2ccc2c3ccccc3ccc21 | 109%
COc1ccc(CN2[C@H](C(=O)NCCCCCCC(=O)NO)Cc3c([nH]c4ccccc34)[C@H]2C2CC2)cc1 | 3.44% (active)
CCCCCCCCc1cccc(CC(=O)Nc2ccc(C)cc2C(=O)O)c1 | 33.5% [25 µM]
COc1ccc2[nH]cc(-c3nnc(N)nc3-c3c[nH]c4ncc(Br)cc34)c2c1 | 103%
CN1CCN(Cc2ccc(C(=O)Nc3cccc(Nc4ccc5c(O)cccc5n4)c3)cc2C(F)(F)F)CC1 | -34.1% (active)
C=C1CCC2C3(C)COC(c4cc(F)cc(F)c4)OC3CCC2(C)C1CC(O)C1=CCOC1=O (stereo unspecified) | 61.2%
CC1CCc2c(sc3nc(SCC(=O)c4cccc(Br)c4)n(-c4ccccc4)c(=O)c23)C1 (stereo unspecified) | 64.7%
COc1cc(CNC(=O)/C=C/c2ccc3c(c2)OCO3)ccc1OCc1cn(-c2ccc([N+](=O)[O-])cc2)nn1 | 97%
CC[C@@]12CC(C(=O)OC)=C3Nc4cc5c(cc4[C@@]34CCN(C[C@H]3O[C@H]31)[C@@H]24)[C@@H]1[C@H](O5)[C@@H](O)[C@@]2(CC)CC(C(=O)OC)=C3Nc4cc(O)ccc4[C@@]34CCN1[C@@H]24 | -39.1% (active)
C/C(=N\Nc1ccc(S(N)(=O)=O)cc1)c1cnn(-c2cc(=O)[nH]c3ccc(Br)cc23)c1C | 84.7%
